# Source: PubChem BioAssay AID1159580 (chemical genetic matrix, 2015)
# Several values for one entry are separate records, joined by “and”; a condition that tells them apart may be missing. Identical values can stand only once. Screen size: about 5,500 compounds; about 2,000 (36%) were called active. Not shown: some 18% with an inconclusive outcome. Some of the results follow. A number with no mark means an inactive call. Rule as the data show it: active = normalized growth mostly below about 0.91 (no sharp cut-off); inconclusive = no clear call, values can overlap the other calls; inactive = mostly above about 0.92.
# Assay: chemical genetic growth profiling, strain panel (AID 1159580);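 also: tested at 20 µM; growth read once vehicle control cultures reached saturation at 30 °C; 1 = growth at the plate median or of vehicle wells; lower values mean less growth of the strain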
# Conditions: growth OD
smiles,measurement,setting,value
CC(CN1c2ccccc2Sc2ccccc21)N(C)C (configuration not stated),normalized growth,"S. cerevisiae deletion strains, locus YKL009W, strain mrt4, hits give low values",0.924
same,normalized growth,"S. cerevisiae deletion strains, locus YKL068W, hits give low values",0.982
same,normalized growth,"S. cerevisiae deletion strains, locus YKL085W, strain MDH1 (second series), hits give low values",0.965
same,normalized growth,"S. cerevisiae deletion strains, locus YKL085W, strain MDH1, hits give low values",0.965
same,normalized growth,"S. cerevisiae deletion strains, locus YKL160W, strain elf1, hits give low values",0.913
same,normalized growth,"S. cerevisiae deletion strains, locus YKL190W, strain CNB1, hits give low values",0.995
same,normalized growth,"S. cerevisiae deletion strains, locus YKR001C, strain vps1, hits give low values",0.968
same,normalized growth,"S. cerevisiae deletion strains, locus YKR026C, strain gcn3, hits give low values",0.972
same,normalized growth,"S. cerevisiae deletion strains, locus YKR091W, strain srl3, hits give low values",0.983
same,normalized growth,"S. cerevisiae deletion strains, locus YLL001W, strain dnm1, hits give low values",0.879 (active)
same,normalized growth,"S. cerevisiae deletion strains, locus YLL026W, hits give low values",0.943
same,normalized growth,"S. cerevisiae deletion strains, locus YLL041C, strain sdh2, hits give low values",0.982
same,normalized growth,"S. cerevisiae deletion strains, locus YLR027C, strain aat2, hits give low values",0.932
same,normalized growth,"S. cerevisiae deletion strains, locus YLR039C, strain RIC1, hits give low values",1.23
same,normalized growth,"S. cerevisiae deletion strains, locus YLR058C, strain SHM2, hits give low values",0.957
same,normalized growth,"S. cerevisiae deletion strains, locus YLR102C, strain apc9, hits give low values",0.981
same,normalized growth,"S. cerevisiae deletion strains, locus YLR113W, strain HOG1, hits give low values",1.03
same,normalized growth,"S. cerevisiae deletion strains, locus YLR221C, strain rsa3, hits give low values",0.969
same,normalized growth,"S. cerevisiae deletion strains, locus YLR258W, strain gsy2, hits give low values",0.974
same,normalized growth,"S. cerevisiae deletion strains, locus YLR262C, strain YPT6 (second series), hits give low values",1.07
same,normalized growth,"S. cerevisiae deletion strains, locus YLR262C, strain YPT6, hits give low values",1.34
same,normalized growth,"S. cerevisiae deletion strains, locus YLR268W, strain sec22, hits give low values",0.947
same,normalized growth,"S. cerevisiae deletion strains, locus YLR320W, strain mms22, hits give low values",0.944
same,normalized growth,"S. cerevisiae deletion strains, locus YLR330W, strain CHS5, hits give low values",0.993
same,normalized growth,"S. cerevisiae deletion strains, locus YLR342W, strain FKS1 (second series), hits give low values",0.928
same,normalized growth,"S. cerevisiae deletion strains, locus YLR342W, strain FKS1, hits give low values",0.844 (active)
same,normalized growth,"S. cerevisiae deletion strains, locus YLR357W, strain rsc2, hits give low values",0.99
same,normalized growth,"S. cerevisiae deletion strains, locus YLR370C, strain arc18, hits give low values",0.938
same,normalized growth,"S. cerevisiae deletion strains, locus YLR371W, strain rom2, hits give low values",0.962
same,normalized growth,"S. cerevisiae deletion strains, locus YLR384C, strain iki3, hits give low values",0.968
same,normalized growth,"S. cerevisiae deletion strains, locus YLR418C, strain cdc73, hits give low values",0.955
same,normalized growth,"S. cerevisiae deletion strains, locus YML016C, strain PPZ1, hits give low values",0.985
same,normalized growth,"S. cerevisiae deletion strains, locus YML032C, strain rad52, hits give low values",0.908
same,normalized growth,"S. cerevisiae deletion strains, locus YML120C, strain ndi1, hits give low values",0.921
same,normalized growth,"S. cerevisiae deletion strains, locus YML124C, strain tub3, hits give low values",0.983
same,normalized growth,"S. cerevisiae deletion strains, locus YMR058W, strain fet3, hits give low values",0.94
same,normalized growth,"S. cerevisiae deletion strains, locus YMR078C, strain ctf18, hits give low values",0.98
same,normalized growth,"S. cerevisiae deletion strains, locus YMR125W, strain sto1, hits give low values",0.988
same,normalized growth,"S. cerevisiae deletion strains, locus YMR129W, hits give low values",0.97
same,normalized growth,"S. cerevisiae deletion strains, locus YMR205C, strain PFK2, hits give low values",0.968
same,normalized growth,"S. cerevisiae deletion strains, locus YMR223W, strain ubp8, hits give low values",0.992
same,normalized growth,"S. cerevisiae deletion strains, locus YMR231W, strain pep5, hits give low values",0.983
same,normalized growth,"S. cerevisiae deletion strains, locus YMR263W, strain SAP30, hits give low values",0.999
same,normalized growth,"S. cerevisiae deletion strains, locus YMR307W, strain GAS1, hits give low values",1.12
same,normalized growth,"S. cerevisiae deletion strains, locus YNL067W, strain RPL9B, hits give low values",0.924
same,normalized growth,"S. cerevisiae deletion strains, locus YNL071W, strain lat1, hits give low values",0.969
same,normalized growth,"S. cerevisiae deletion strains, locus YNL128W, strain TEP1, hits give low values",1.02
same,normalized growth,"S. cerevisiae deletion strains, locus YNL175C, strain NOP13, hits give low values",1.01
same,normalized growth,"S. cerevisiae deletion strains, locus YNL183C, strain NPR1, hits give low values",0.964
same,normalized growth,"S. cerevisiae deletion strains, locus YNL197C, strain WHI3, hits give low values",1.01
same,normalized growth,"S. cerevisiae deletion strains, locus YNL209W, strain ssb2, hits give low values",0.962
same,normalized growth,"S. cerevisiae deletion strains, locus YNL224C, strain SQS1, hits give low values",1.01
same,normalized growth,"S. cerevisiae deletion strains, locus YNL233W, strain BNI4, hits give low values",0.925
same,normalized growth,"S. cerevisiae deletion strains, locus YNL248C, strain rpa49, hits give low values",0.971
same,normalized growth,"S. cerevisiae deletion strains, locus YNL250W, strain rad50, hits give low values",0.958
same,normalized growth,"S. cerevisiae deletion strains, locus YNL271C, strain bni1, hits give low values",0.973
same,normalized growth,"S. cerevisiae deletion strains, locus YNL298W, strain CLA4, hits give low values",0.978
same,normalized growth,"S. cerevisiae deletion strains, locus YNL307C, strain MCK1, hits give low values",0.958
same,normalized growth,"S. cerevisiae deletion strains, locus YNL322C, strain KRE1 (second series), hits give low values",0.976
same,normalized growth,"S. cerevisiae deletion strains, locus YNR049C, strain mso1, hits give low values",0.977
same,normalized growth,"S. cerevisiae deletion strains, locus YNR052C, strain pop2, hits give low values",0.976
same,normalized growth,"S. cerevisiae deletion strains, locus YOL006C, strain TOP1, hits give low values",0.79
same,normalized growth,"S. cerevisiae deletion strains, locus YOL012C, strain htz1",1.06
same,normalized growth,"S. cerevisiae deletion strains, locus YOL147C, strain pex11, hits give low values",0.976
same,normalized growth,"S. cerevisiae deletion strains, locus YOR001W, strain rrp6, hits give low values",0.889 (active)
same,normalized growth,"S. cerevisiae deletion strains, locus YOR061W, strain CKA2, hits give low values",0.955
same,normalized growth,"S. cerevisiae deletion strains, locus YOR069W, strain VPS5, hits give low values",0.986
same,normalized growth,"S. cerevisiae deletion strains, locus YOR070C, strain gyp1, hits give low values",0.965
same,normalized growth,"S. cerevisiae deletion strains, locus YOR080W, strain dia2, hits give low values",0.963
same,normalized growth,"S. cerevisiae deletion strains, locus YOR083W, strain WHI5 (second series), hits give low values",1.02
same,normalized growth,"S. cerevisiae deletion strains, locus YOR083W, strain WHI5, hits give low values",0.898
same,normalized growth,"S. cerevisiae deletion strains, locus YOR106W, strain vam3, hits give low values",0.884
same,normalized growth,"S. cerevisiae deletion strains, locus YOR136W, strain idh2, hits give low values",0.968
same,normalized growth,"S. cerevisiae deletion strains, locus YOR144C, strain elg1, hits give low values",0.989
same,normalized growth,"S. cerevisiae deletion strains, locus YOR184W, strain ser1, hits give low values",1.01
same,normalized growth,"S. cerevisiae deletion strains, locus YOR231W, strain MKK1, hits give low values",1.01
same,normalized growth,"S. cerevisiae deletion strains, locus YOR265W, strain rbl2, hits give low values",0.955
same,normalized growth,"S. cerevisiae deletion strains, locus YOR270C, strain vph1, hits give low values",0.998
same,normalized growth,"S. cerevisiae deletion strains, locus YOR290C, strain snf2, hits give low values",0.96
same,normalized growth,"S. cerevisiae deletion strains, locus YOR316C, strain cot1, hits give low values",0.97
same,normalized growth,"S. cerevisiae deletion strains, locus YPL051W, strain arl3, hits give low values",0.863 (active)
same,normalized growth,"S. cerevisiae deletion strains, locus YPL078C, strain atp4, hits give low values",0.838 (active)
same,normalized growth,"S. cerevisiae deletion strains, locus YPL106C, strain sse1, hits give low values",0.929
same,normalized growth,"S. cerevisiae deletion strains, locus YPL240C, strain hsp82, hits give low values",0.965
same,normalized growth,"S. cerevisiae deletion strains, locus YPL241C, strain CIN2, hits give low values",0.989 and 0.995
same,normalized growth,"S. cerevisiae deletion strains, locus YPL256C, strain CLN2, hits give low values",1.07
same,normalized growth,"S. cerevisiae deletion strains, locus YPR119W, strain clb2, hits give low values",0.971
same,normalized growth,"S. cerevisiae deletion strains, locus YPR141C, strain kar3, hits give low values",0.976
same,normalized growth,"S. cerevisiae deletion strains, locus YPR163C, strain tif3, hits give low values",0.928
same,normalized growth,"S. cerevisiae deletion strains, locus YPR167C, strain met16, hits give low values",0.97
same,normalized growth,"S. cerevisiae deletion strains, strain wtn01, hits give low values",0.957
same,normalized growth,"S. cerevisiae strains, strain wild type, hits give low values",0.975
